Test results as given in the supplement of paper PMC10127200.
Counter-ions that a name gives are not always drawn.

Columns and labels:
Experiment in all cases: Euclidean distance of Cell Painting phenotypic profile (signed KS, 77 features) to DMSO centroid (dimensionless distance); higher = stronger phenotypic change vs DMSO (phenoactivity)
Settings in all cases: 48 h; 5 or 10 uM (library dependent)
[1] = tested on: 786-O
How it was run: (§1)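 At 10 or 5 uM, as set by the library, and 0.1% DMSO final, compounds were applied for 48 h to five cancer lines and one healthy fibroblast line. Stained cells were imaged confocally at 20X in 9 fields per well, and Harmony extracted 77 features scored as signed Kolmogorov-Smirnov statistics against vehicle wells on the same plate. Profiles underwent plate-position correction, correlation weighting and replicate averaging at the top dose. Phenoactivity is the Euclidean distance from each such profile to the median vehicle profile.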

[2] = tested on: A549
How it was run: as §1

[3] = tested on: DU145
How it was run: as §1

[4] = tested on: FB
How it was run: as §1

[5] = tested on: HEPG2
How it was run: as §1

[6] = tested on: OVCAR4
How it was run: as §1

Compound	Euclidean distance [1]	Euclidean distance [2]	Euclidean distance [3]	Euclidean distance [4]	Euclidean distance [5]	Euclidean distance [6]
CC(CCc1ccccc1)NC(C)C(O)c1ccc(O)cc1 (stereo not drawn) [Nylidrin Hydrochloride]	1.45	1.2	1.38	1.11	1.29	1.34
C=C1[C@@H](C)[C@H]2[C@H](Cc3ccccc3)NC(=O)[C@]23[C@H](OC(C)=O)/C=C/[C@@](C)(O)C(=O)[C@@H](C)C/C=C/[C@H]3[C@@H]1O [Cytochalasin D]	4.23	3.63	3.2	4.07	2.24	3.87
C=C(C)[C@H]1Cc2c(ccc3c2O[C@@H]2COc4cc(OC)c(OC)cc4[C@@H]2C3=O)O1 [Rotenone (Barbasco)]	2.48	2.97	3.54	2.77	2.94	2.89
CC[C@H](C)[C@@H]([C@@H](CC(=O)N1CCC[C@H]1[C@H](OC)[C@@H](C)C(=O)N[C@H](C)[C@@H](O)c1ccccc1)OC)N(C)C(=O)[C@@H](NC(=O)[C@@H](NC)C(C)C)C(C)C [Monomethyl auristatin E (MMAE)]	3.13	2.69	4.69	2.93	3.85	3.16
Cc1cc(SCc2sc(-c3ccc(C(F)(F)F)c(F)c3)nc2C)ccc1OCC(=O)O	0.634	1.17	0.823	1.08	2.24	0.807
S=C=NCc1ccccc1 [Benzyl isothiocyanate]	4.42	2.5	3.41	2.02	3.28	1.82
CN(C)NC(=O)CCC(=O)O [Daminozide]	0.626	0.507	0.706	0.873	0.742	1.16
C=CCN1CC[C@]23c4c5ccc(O)c4O[C@H]2C(=O)CC[C@@]3(O)[C@H]1C5 [Naloxone HCl]	1.04	0.456	0.671	0.576	0.59	0.689
O=c1ccc2cc(O[C@@H]3O[C@H](CO)[C@@H](O)[C@H](O)[C@H]3O)c(O)cc2o1 [Esculin]	0.808	0.729	0.922	0.993	0.624	1.29
C[C@@H]1O[C@@H](O[C@H]2C[C@@H](O)[C@]3(CO)[C@H]4[C@H](O)C[C@]5(C)[C@@H](C6=CC(=O)OC6)CC[C@]5(O)[C@@H]4CC[C@]3(O)C2)[C@H](O)[C@H](O)[C@H]1O [Ouabain]	6.72	6.03	6.56	4.56	3.34	7.06
Cn1c(CCCC(=O)O)nc2cc(N(CCCl)CCCl)ccc21 [Bendamustine]	0.99	0.793	0.645	0.717	0.64	0.732
CC(=O)O[C@H]1CC[C@H]2[C@@H]3CCC4=CC(=O)CCC4=C3C=C[C@]12C [Trenbolone acetate]	0.864	0.493	1.04	0.72	1.19	0.778
O=[N+]([O-])/C=C/c1ccc2c(c1)OCO2	4.42	2.25	0.868	2.39	0.782	2.34
C[C@]12CC[C@@H]3c4ccc(OC(=O)N(CCCl)CCCl)cc4CC[C@H]3[C@@H]1CC[C@@H]2OP(=O)(O)O [Estramustine phosphate sodium]	1.21	0.586	0.548	0.917	0.766	0.779
Cc1ccccc1-n1c(Cn2ncc3c(N)ncnc32)nc2cccc(C)c2c1=O	0.868	0.946	1.12	0.901	2.23	1.03
Cn1c(CCCCCCC(=O)NO)nc2cc(N(CCCl)CCCl)ccc21 [Tinostamustine(EDO-S101)]	3.61	3.53	3.45	2.57	2.74	3.16
Cc1cccc([C@H](C)c2c[nH]cn2)c1C [Dexmedetomidine]	0.401	0.732	0.547	0.876	0.546	1.12

Compound	Euclidean distance [1]	Euclidean distance [2]	Euclidean distance [3]	Euclidean distance [4]	Euclidean distance [5]	Euclidean distance [6]
CN1C[C@H](C(=O)N[C@]2(C)O[C@@]3(O)[C@@H]4CCCN4C(=O)[C@H](Cc4ccccc4)N3C2=O)C[C@@H]2c3cccc4[nH]cc(c34)C[C@H]21 [Dihydroergotamine Mesylate]	1.1	1.93	0.862	1.05	1.1	1.25
C[C@]12CC[C@H](O)CC1=CC[C@@H]1[C@@H]2CC[C@]2(C)C(=O)CC[C@@H]12 [Dehydroepiandrosterone (DHEA)]	0.908	0.827	1.46	1.11	1.12	1.16
CC(=O)NC1CCSC1=O (stereo not drawn) [Citiolone]	1.19	0.873	0.825	1.06	0.461	1.71
COc1ccc2c(c1)[C@]13CCCC[C@@H]1[C@H](C2)N(C)CC3 [Dextromethorphan hydrobromide hydrate]	1.3	1.32	0.854	1.76	1.11	1.39
COc1ccc2[nH]cc(CCN)c2c1 [5-Methoxytryptamine]	0.978	0.912	0.758	1.38	0.952	0.882
CN1[C@@H]2C[C@@H](OC(=O)[C@H](CO)c3ccccc3)C[C@H]1[C@@H]1O[C@@H]12 [Scopolamine HBr trihydrate]	1.03	1.25	1.17	1.06	0.452	0.796
CN1CCC(c2c[nH]c3ccc(O)cc23)CC1	0.692	0.484	1.17	0.749	2.09	0.873
COc1cc2c(c(OC)c1OC)-c1ccc(OC)c(=O)cc1[C@@H](NC(C)=O)CC2 [Colchicine]	3.12	3.04	4.54	2.88	3.8	3.18
COC(=O)C1=CCCN(C)C1 [Arecoline]	0.942	1.44	0.841	1.01	0.762	0.957
O=C(C[S+]([O-])C(c1ccccc1)c1ccccc1)NO (stereo not drawn) [Adrafinil]	1.35	0.729	0.936	0.942	0.585	1.57
CCCN1C[C@H](CSC)C[C@@H]2c3cccc4[nH]cc(c34)C[C@H]21 [Pergolide Mesylate]	1.01	1.03	1.06	0.928	0.589	1.71
O=C1C=C2C=C[C@@H]3C[C@@]2(O1)[C@H]1CCCCN31 [Securinine]	0.99	1.25	1.42	1.78	1.08	1.74
C[C@]12CC[C@H](O)C[C@@H]1CC[C@@H]1[C@@H]2CC[C@]2(C)C(=O)CC[C@@H]12 [Epiandrosterone]	1.32	1.2	0.784	1.34	0.785	0.989
C/C(=C\c1csc(C)n1)[C@@H]1C[C@@H]2O[C@@H]2CCC[C@H](C)[C@H](O)[C@@H](C)C(=O)C(C)(C)[C@@H](O)CC(=O)O1 [Epothilone A]	3.01	2.89	4.3	2.5	2.34	3.02
CC(=O)O[C@H]1C[C@@H]2CC[C@@H]3[C@H](CC[C@@]4(C)[C@H]3C[C@H]([N+]3(C)CCCCC3)[C@@H]4OC(C)=O)[C@@]2(C)C[C@@H]1[N+]1(C)CCCCC1 [Pancuronium dibromide]	1.41	0.916	0.532	0.954	0.518	1.42
CN[C@@H]1[C@@H](O)[C@@H](O[C@@H]2[C@@H](O)[C@H](O[C@H]3O[C@H](CN)CC[C@H]3N)[C@@H](N)C[C@H]2N)OC[C@]1(C)O.CN[C@@H]1[C@@H](O)[C@@H](O[C@@H]2[C@@H](O)[C@H](O[C@H]3O[C@H]([C@@H](C)N)CC[C@H]3N)[C@@H](N)C[C@H]2N)OC[C@]1(C)O.CN[C@@H]1[C@@H](O)[C@@H](O[C@@H]2[C@@H](O)[C@H](O[C@H]3O[C@H]([C@@H](C)NC)CC[C@H]3N)[C@@H](N)C[C@H]2N)OC[C@]1(C)O [Gentamicin Sulfate]	1.29	1.18	1.22	0.978	0.832	1.02
